# Measured values published in PubChem BioAssay (NCATS).
# Records with an inconclusive call do not appear. Entries that show only a call come without a potency. Calls of active or inactive are those of the source. Unless noted, calls come from the whole dose curve. Square brackets hold non-standard residues; d marks the D form. Peptide text beside a SMILES is read from it.
# Tests used:
# [1] = Cytotoxicity counterscreen for inhibitors of SARS-CoV-2 cell entry (AID 1645845); settings: outcome: dose series up to 57.1 µM unless noted; note: nearly all actives have a fitted effect of over 50% in size
# Procedure, shortened: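 Counterscreen run in the same HEK293-ACE2 line as the pseudotyped-particle entry assay, without particles. Viability after 48 h at 37 C was read as ATP luminescence, scaled between cell-containing and cell-free wells.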
# [2] = Primary qHTS to identify inhibitors of SARS-CoV-2 cell entry (AID 1645846); settings: SARS-CoV-2 pseudovirus cell entry assay, luminescence; activity change, negative = inhibition: at 57.1 µM (top of the series) unless noted; note: nearly all actives have a fitted effect of over 45% in size
# Procedure, shortened: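 Luminescence readout (Bright-Glo luciferase) 48 h after pseudoparticle addition. HEK293-ACE2 cells, 1500/well; compound pre-incubation 1 h; Normalized to spike PP and bald PP.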
# [3] = Primary qHTS for inhibitors of nuclear receptor binding SET domain protein 2 (NSD2) in an isogenic RCH-ACV NSD2 p.E1099K mutant (9B) (AID 1645876; active = well fitted curve in the direction sought with a large enough effect; an effect the other way counts as inactive or inconclusive; note: nearly all actives have a fitted effect of over 70% in size)
# [4] = Primary qHTS for inhibitors of nuclear receptor binding SET domain protein 2 (NSD2) in an RCH-ACV wild type WT cells (2C) (AID 1645877; active = well fitted curve in the direction sought with a large enough effect; an effect the other way counts as inactive or inconclusive; note: nearly all actives have a fitted effect of over 70% in size)
# [5] = VSVG counterscreen qHTS to identify inhibitors of SARS-CoV-2 cell entry (AID 1645847); note: nearly all actives have a fitted effect of over 65% in size
# Procedure, shortened: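 HEK293-ACE2 cells (Expi293F stably expressing human ACE2) were pretreated with compound for 1 h at 37 °C, then infected with MLV-based VSV-G pseudotyped particles for 48 h. Luciferase luminescence was normalized to VSV-G PP and bald PP wells.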
# Potency is the fitted concentration of half-maximal effect.
smiles,measurement,setting,value
CCOc1cc(/C=C2/C(=O)N(c3ccccc3)N=C2C)cc(Cl)c1OCC(=O)OC,Potency,[1],inactive
same,"activity change, negative = inhibition",[2],-12.7%
CCc1cc(/C(C)=N/OCc2ccc(C3CCCCC3)c(C(F)(F)F)c2)ccc1CN1CC(C(=O)O)C1,Potency,[1],inactive
same,Potency,[2],inactive
CCCCC[C@H](O)/C=C/[C@H]1[C@H](O)CC(=O)[C@@H]1CCCCCCC(=O)O,Potency,[1],inactive
same,"activity change, negative = inhibition",[2],-2.28%
Cc1c(F)ccc(C(=O)Nc2cc([N+](=O)[O-])ccc2N2CCN(C)CC2)c1Cl,Potency,[1],inactive
same,"activity change, negative = inhibition",[2],-18.7%
CCS(=O)(=O)c1ccc2oc(-c3ccc4ccccc4c3)nc2c1,Potency,[1],inactive
same,Potency,[2],inactive
C[C@H](CCC(=O)O)[C@H]1CC[C@H]2[C@@H]3[C@@H](O)C[C@@H]4C[C@H](O)CC[C@]4(C)[C@H]3CC[C@]12C,Potency,[1],inactive
same,"activity change, negative = inhibition",[2],-16.5%
FC(F)(F)c1ccc(CNc2ccc(Cc3c[nH]c4ncc(Cl)cc34)cn2)cn1,Potency,[1],inactive
same,"activity change, negative = inhibition",[2],-1.72%
CNc1nc(Nc2cnn([C@H]3CCN(C4COC4)C[C@@H]3F)c2Cl)ncc1C(F)(F)F,Potency,[1],inactive
same,Potency,[2],inactive
Clc1cc2c(NC3CCCC3)nnc(-c3ccncc3)c2cc1Cl,Potency,[1],inactive
same,Potency,[2],inactive
Cc1cc(Oc2ccc3nc(COc4ccc(CC5SC(=O)NC5=O)cc4)n(C)c3c2)cc(C)c1N (stereo unspecified),Potency,[1],inactive
same,"activity change, negative = inhibition",[2],2.59%
CN(CCOc1ccc(-c2ccc3c(c2)OCO3)cc1C(C)(C)C)CC(=O)O,Potency,[1],inactive
same,"activity change, negative = inhibition",[2],-18.5%
C=CCNC1=C2C[C@@H](C)C[C@H](OC)[C@H](O)[C@@H](C)/C=C(\C)[C@H](OC(N)=O)[C@@H](OC)/C=C\C=C(/C)C(=O)NC(=CC1=O)C2=O,Potency,[1],25.1 µM (active)
same,Potency,[2],14.1 µM (active)
CC(C)C[C@@H]1NC(=O)[C@@H](C(C)C)NC(=O)[C@@H]2CCCN2C(=O)[C@@H](CC(=O)O)NC(=O)[C@@H](Cc2c[nH]c3ccccc23)NC1=O (cyclo(L[dW][dD]P[dV])),Potency,[1],inactive
same,"activity change, negative = inhibition",[2],-6.47%
CCCNC(=O)c1cn2ncnc(Nc3cc(C(=O)NC4CC4)ccc3C)c2c1C,Potency,[1],inactive
same,"activity change, negative = inhibition",[2],-27.9%
CC(C)=CCC[C@](C)(O[C@@H]1O[C@H](CO[C@@H]2O[C@H](CO)[C@@H](O)[C@H](O)[C@H]2O)[C@@H](O)[C@H](O)[C@H]1O)[C@H]1CC[C@]2(C)[C@@H]1[C@H](O)C[C@@H]1[C@@]3(C)CC[C@H](O[C@@H]4O[C@H](CO)[C@@H](O)[C@H](O)[C@H]4O[C@@H]4O[C@H](CO)[C@@H](O)[C@H](O)[C@H]4O)C(C)(C)[C@@H]3CC[C@]12C,Potency,[1],inactive
same,"activity change, negative = inhibition",[2],-3.97% [at 27.1 µM]
CONC(=O)c1ccccc1Nc1cc(Nc2cc(C)nn2C(C)C)ncc1Cl,Potency,[1],inactive
same,"activity change, negative = inhibition",[2],-10.2%
Cc1cc(-c2cc(OC(=O)c3ccccc3)ccc2Cl)cc2nnc(Nc3ccc(OCCN4CCCC4)cc3)nc12,Potency,[1],inactive
same,"activity change, negative = inhibition",[2],-21.1% [at 27.1 µM]
Nc1nc2cc(-c3ccc4ncc(C(=O)N5CCOCC5)n4c3)ccc2o1,Potency,[1],inactive
same,Potency,[2],inactive
O=c1sn(-c2cccc3ccccc23)c(=O)n1Cc1ccccc1,Potency,[1],inactive
same,Potency,[2],inactive
CC(C)c1c(-c2ccccc2)nc2c(C#N)c[nH]n2c1=O,Potency,[1],inactive
same,Potency,[2],inactive
Cc1nc(-c2cccnc2)sc1C(=O)Nc1ccccc1-c1cn2c(CN3CCOCC3)csc2n1,Potency,[1],inactive
same,Potency,[2],inactive
COc1nc(N)nc2c1ncn2C1OC(CO)C(O)C1O (stereo unspecified),Potency,[1],inactive
same,"activity change, negative = inhibition",[2],1.29%
OC[C@H]1O[C@@H](S[C@@H]2O[C@H](CO)[C@H](O)[C@H](n3cc(-c4cccc(F)c4)nn3)[C@H]2O)[C@H](O)[C@@H](n2cc(-c3cccc(F)c3)nn2)[C@H]1O,Potency,[1],inactive
same,"activity change, negative = inhibition",[2],2.64%
CC(C)(C)Sc1c(CC(C)(C)C(=O)O)n(Cc2ccc(Cl)cc2)c2ccc(OCc3ccc4ccccc4n3)cc12,Potency,[1],inactive
same,Potency,[2],inactive
C[C@@H]1[C@H](O)[C@@H](C)/C=C/C=C/C=C/C=C/C=C/C=C/C=C/[C@H](O[C@@H]2O[C@H](C)[C@@H](O)[C@H](N)[C@@H]2O)C[C@@H]2O[C@](O)(C[C@@H](O)C[C@@H](O)[C@H](O)CC[C@@H](O)C[C@@H](O)CC(=O)O[C@H]1C)C[C@H](O)[C@H]2C(=O)O,Potency,[1],inactive
same,Potency,[2],inactive
N#Cc1ccc(C2CCCc3cncn32)cc1 (stereo unspecified),Potency,[1],inactive
same,"activity change, negative = inhibition",[2],-13.4% [at 27.1 µM]
CCO[C@@H]1OC(=O)C[C@@H]1NC(=O)[C@@H]1CCCN2C(=O)CC[C@H](NC(=O)c3nccc4ccccc34)C(=O)N12,Potency,[1],inactive
same,"activity change, negative = inhibition",[2],-4.46%
COc1ccc2[nH]c(C(=O)N3CCC(CC(C)(C)O)CC3)cc2c1,Potency,[1],inactive
same,Potency,[2],inactive
COc1ccc(C(=O)N2CCN(C(=O)/C=C/c3ccc(Br)cc3)CC2)cc1,Potency,[1],inactive
same,"activity change, negative = inhibition",[2],-2.12%
N=C(N)c1ccc2nc(-c3cc(CC(=O)N[C@@H](CC(=O)O)C(=O)O)cc(-c4cc(S(N)(=O)=O)ccc4O)c3O)[nH]c2c1,Potency,[1],inactive
same,Potency,[2],inactive
CCOCOC[C@H](C[C@H](C)C(=O)NO)NC(=O)c1ccc(Oc2ccccc2)cc1,Potency,[1],inactive
same,"activity change, negative = inhibition",[2],-23.9%
CONC(=O)Nc1ccc(-c2sc3c(c2CN(C)C)c(=O)n(-c2ccc(OC)nn2)c(=O)n3Cc2c(F)cccc2F)cc1,Potency,[1],inactive
same,"activity change, negative = inhibition",[2],-24.2%
O=C1OC2(CCC(C(=O)Nc3ccn(-c4ccccc4F)n3)CC2)c2cnccc21 (stereo unspecified),Potency,[1],inactive
same,Potency,[2],inactive
N=C1S/C(=C\c2ccc(-c3ccc4c(c3)C(=O)NC4=O)o2)C(=O)N1c1ccc(Br)cc1,Potency,[1],inactive
same,"activity change, negative = inhibition",[2],-8.86% [at 27.1 µM]
CC(C)Oc1ccc(-c2nn([C@@H](C)c3oc4ccc(F)cc4c(=O)c3-c3cccc(F)c3)c3ncnc(N)c23)cc1F,Potency,[1],inactive
same,"activity change, negative = inhibition",[2],-16.7%
COc1ccccc1C(=O)Nc1cc2c(cc1N1CCNC[C@H]1C)n(C)c(=O)n2C,Potency,[1],inactive
same,"activity change, negative = inhibition",[2],-55.2%
CN[C@@H](C)C(=O)N[C@@H]1C(=O)N(Cc2c(C)ccc3ccccc23)c2ccc(C#N)cc2N(C(C)=O)[C@H]1C,Potency,[1],inactive
same,Potency,[2],inactive
CC(Nc1ncnc2nc[nH]c12)c1cc2cccc(Cl)c2c(=O)n1-c1ccccc1 (stereo unspecified),Potency,[1],inactive
same,"activity change, negative = inhibition",[2],-36.2%
CC(C)(c1ccc(OCC(O)CO)cc1)c1ccc(OCC(O)CCl)cc1 (stereo unspecified),Potency,[1],inactive
same,"activity change, negative = inhibition",[2],-34.4%
NCc1ccc(OCCCc2sc(-c3ccc4c(c3)/C(=N/Nc3nc5ccccc5s3)CCC4)nc2C(=O)O)cc1,Potency,[1],inactive
same,"activity change, negative = inhibition",[2],1.79%
c1cn2cc(-c3ccc4cn[nH]c4c3)nc(Nc3ccc(N4CCOCC4)cc3)c2n1,Potency,[1],2.82 µM (active)
same,"activity change, negative = inhibition",[2],-27%
Cn1cc(-c2nc(N[C@@H]3CCCC[C@@H]3N)c(F)c3c2C(=O)NC3)cn1,outcome,[1],inactive [at 5.25 µM]
same,"activity change, negative = inhibition",[2],4.2% [at 5.25 µM]
O=C(CCNC(=O)c1ccc(OC(F)(F)F)cc1)N[C@@H]1CCCc2ccccc21,Potency,[1],inactive
same,"activity change, negative = inhibition",[2],4.82%
COc1cc(C(=O)O)ccc1NC(=O)[C@@H]1N[C@@H](CC(C)(C)C)[C@](C#N)(c2ccc(Cl)cc2F)[C@H]1c1cccc(Cl)c1F,Potency,[1],inactive
same,"activity change, negative = inhibition",[2],1.92%
N#Cc1ccnc(N2C(=O)CC[C@H]2C(=O)N(c2cncc(F)c2)C(C(=O)NC2CC(F)(F)C2)c2ccccc2Cl)c1 (stereo partly specified),Potency,[1],inactive
same,"activity change, negative = inhibition",[2],-25.5%
COc1ccc(Cl)c(Nc2nc3ccccc3nc2NS(=O)(=O)c2cccc(NC(=O)C(C)(C)N)c2)c1,Potency,[1],inactive
same,"activity change, negative = inhibition",[2],-26.9%
C[C@@H]1N=C(N)NC(N(C)C)=N1,Potency,[1],inactive
same,"activity change, negative = inhibition",[2],-14.7%
CCCCCCCCCCCCC[N+](C)(C)Cc1ccccc1,Potency,[1],20 µM (active)
same,Potency,[2],20 µM (active)
CCn1c(N)c(C(=O)NC)c(=O)c2ccc(C#CC(C)(O)COC)nc21 (stereo unspecified),Potency,[1],inactive
same,"activity change, negative = inhibition",[2],2.21%
Cc1sc2c(c1C)C(c1ccc(Cl)cc1)=NC(CC(N)=O)c1nnc(C)n1-2 (stereo unspecified),Potency,[1],inactive
same,"activity change, negative = inhibition",[2],-23.3%
same,Potency,[3],0.105 µM (active)
same,Potency,[4],0.132 µM (active)
O=C(O)c1ccc(-c2c[nH]c3ncc(-c4ccccc4)cc23)cc1C1CCCC1,Potency,[1],inactive
same,Potency,[2],2.82 µM (active)
same,Potency,[5],0.541 µM (active)
CC1(C)CCC2(CC1)N[C@@H](C(=O)N[C@@H]1CC[C@@H](C(N)=O)OC1)[C@H](c1ccnc(Cl)c1F)[C@]21C(=O)Nc2cc(Cl)ccc21,Potency,[1],inactive
same,"activity change, negative = inhibition",[2],-20.9% [at 37.9 µM]
O=C(Nc1cc(Oc2cc(F)c(NC(=O)C3(C(=O)Nc4ccc(F)cc4)CC3)cc2F)ccn1)C1CC1,Potency,[1],inactive
same,"activity change, negative = inhibition",[2],-38.1%
same,Potency,[5],15.2 µM (active)
C=CC(=O)Nc1cc(N2CCN(CC)CC2)ccc1Nc1cc(N(C)C(=O)Nc2c(Cl)c(OC)cc(OC)c2Cl)ncn1,Potency,[1],inactive
same,"activity change, negative = inhibition",[2],-6.15%
CN1CCN(C(=O)[C@H]2[C@@H](C(=O)O)[C@H]3CC[C@@H]2O3)CC1,"activity change, negative = cytotoxicity",[1],2.39% [at 11.3 µM] (inactive)
same,"activity change, negative = inhibition",[2],-6.02% [at 11.3 µM]
O=S(=O)(NCCNC/C=C/c1ccc(Br)cc1)c1cccc2cnccc12,Potency,[1],inactive
same,"activity change, negative = inhibition",[2],-22.5%
CC(C)OC(=O)[C@H](C)N[P@](=O)(OC[C@H]1O[C@@H](n2ccc(=O)[nH]c2=O)[C@](C)(F)[C@@H]1O)Oc1ccccc1,Potency,[1],inactive
same,"activity change, negative = inhibition",[2],-40%
same,Potency,[5],30.4 µM (active)
CN1C(=O)[C@@H](NC(=O)c2cc(Cc3ccccc3)on2)COc2ccccc21,Potency,[1],inactive
same,Potency,[5],inactive
C[C@H]1COCCN1c1cc(C2(S(=O)(=O)C3CC3)CC2)nc(-c2ccc(NC(=S)NCCO)cc2)n1,Potency,[1],inactive
same,"activity change, negative = inhibition",[2],-79.3%
same,Potency,[5],0.304 µM (active)
CN1CCN(C(=O)c2ccc(-c3ccc4c(C=O)c(O)ccc4c3)s2)CC1,Potency,[1],inactive
same,Potency,[2],inactive
